Assay results reported in PubChem BioAssay AID1159580 (chemical genetic matrix, 2015).
Out of some 5,500 compounds screened, about 2,000 (36%) were called active. Not shown: some 18% with an inconclusive outcome. No stated cut-off is given here; in the data, active means normalized growth mostly below about 0.91 (no sharp cut-off); inconclusive means no clear call, values can overlap the other calls; inactive means mostly above about 0.92. The list shows a part of the results.

Assay: chemical genetic growth profiling, strain panel (AID 1159580);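 further: tested at 20 µM; growth read once vehicle control cultures reached saturation at 30 °C; 1 = growth at the plate median or of vehicle wells; lower values mean less growth of the strain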
Settings: growth OD
[1] = S. cerevisiae deletion strains, locus YDL101C, strain DUN1, active compounds read low
[2] = S. cerevisiae deletion strains, locus YHR030C, strain SLT2, active compounds read low
[3] = S. cerevisiae deletion strains, locus YJR075W, strain HOC1, active compounds read low
[4] = S. cerevisiae deletion strains, locus YMR307W, strain GAS1, active compounds read low
[5] = S. cerevisiae deletion strains, locus YPL055C, strain LGE1, active compounds read low
[6] = S. cerevisiae deletion strains, locus YHR079C, strain IRE1, active compounds read low
[7] = S. cerevisiae deletion strains, locus YJL095W, strain BCK1, active compounds read low
[8] = S. cerevisiae deletion strains, locus YJR066W, strain TOR1, active compounds read low
[9] = S. cerevisiae deletion strains, locus YLR113W, strain HOG1, active compounds read low
[10] = S. cerevisiae deletion strains, locus YNL183C, strain NPR1, active compounds read low
[11] = S. cerevisiae deletion strains, locus YOR231W, strain MKK1, active compounds read low
[12] = S. cerevisiae deletion strains, locus YPL256C, strain CLN2, active compounds read low

Measured: normalized growth

Clc1ccc(C=C2c3ccccc3-c3ccccc32)cc1
inactive: S. cerevisiae deletion strains, locus YAL013W, strain DEP1, active compounds read low 0.988 | S. cerevisiae deletion strains, locus YBR229C, strain ROT2, active compounds read low 0.973 | [1] 0.986 | S. cerevisiae deletion strains, locus YDL134C, strain PPH21, active compounds read low 1 | S. cerevisiae deletion strains, locus YDR150W, strain NUM1, active compounds read low 0.95 | S. cerevisiae deletion strains, locus YEL061C, strain CIN8, active compounds read low 0.99 | S. cerevisiae deletion strains, locus YGR078C, strain PAC10, active compounds read low 1 | [2] 0.873 | S. cerevisiae deletion strains, locus YHR087W, strain rtc3, active compounds read low 0.986 | S. cerevisiae deletion strains, locus YJL187C, strain SWE1, active compounds read low 1 | S. cerevisiae deletion strains, locus YJR043C, strain POL32, active compounds read low 0.981 | [3] 0.979 | S. cerevisiae deletion strains, locus YLR039C, strain RIC1, active compounds read low 0.967 | S. cerevisiae deletion strains, locus YLR058C, strain SHM2 (second series), active compounds read low 0.972 | S. cerevisiae deletion strains, locus YLR085C, strain ARP6, active compounds read low 0.996 | S. cerevisiae deletion strains, locus YLR262C, strain YPT6, active compounds read low 0.855 | S. cerevisiae deletion strains, locus YML094W, strain GIM5, active compounds read low 1.03 | S. cerevisiae deletion strains, locus YMR219W, strain ESC1, active compounds read low 0.988 | S. cerevisiae deletion strains, locus YMR263W, strain SAP30, active compounds read low 0.983 | [4] 1.03 | S. cerevisiae deletion strains, locus YNL128W, strain TEP1, active compounds read low 0.984 | S. cerevisiae deletion strains, locus YNL153C, strain GIM3, active compounds read low 0.965 | S. cerevisiae deletion strains, locus YNL298W, strain CLA4 (second series), active compounds read low 0.949 | S. cerevisiae deletion strains, locus YNL322C, strain KRE1, active compounds read low 1 | S. cerevisiae deletion strains, locus YNR030W, strain Alg12, active compounds read low 0.957 | [5] 1.01 | S. cerevisiae deletion strains, locus YPL241C, strain CIN2, active compounds read low 0.995 | S. cerevisiae deletion strains, locus YPR135W, strain CTF4, active compounds read low 0.855 | S. cerevisiae strains, strain wild type, active compounds read low 0.961

O=C1Nc2ccccc2/C1=C/c1ccc(C(F)(F)F)cc1Cl
active: [2] 0.741 | [9] 0.78 | [12] 0.827
inactive: S. cerevisiae deletion strains, locus YAR019C, strain CDC15, active compounds read low 0.978 | S. cerevisiae deletion strains, locus YBL105C, strain PKC1, active compounds read low 0.965 | S. cerevisiae deletion strains, locus YBR135W, strain CKS1, active compounds read low 0.966 | S. cerevisiae deletion strains, locus YBR136W, strain MEC1, active compounds read low 0.982 | S. cerevisiae deletion strains, locus YBR160W, strain CDC28, active compounds read low 0.979 | S. cerevisiae deletion strains, locus YDL017W, strain CDC7, active compounds read low 0.972 | S. cerevisiae deletion strains, locus YDL028C, strain MPS1, active compounds read low 0.977 | [1] 0.983 | S. cerevisiae deletion strains, locus YDL108W, strain KIN28, active compounds read low 0.974 | S. cerevisiae deletion strains, locus YDL132W, strain cdc53, active compounds read low 0.982 | S. cerevisiae deletion strains, locus YDL214C, strain PRR2, active compounds read low 0.884 | S. cerevisiae deletion strains, locus YDR052C, strain DBF4, active compounds read low 0.979 | S. cerevisiae deletion strains, locus YDR054C, strain cdc34, active compounds read low 0.958 | S. cerevisiae deletion strains, locus YDR226W, strain ADK1, active compounds read low 0.961 | S. cerevisiae deletion strains, locus YDR477W, strain SNF1, active compounds read low 0.93 | S. cerevisiae deletion strains, locus YER123W, strain YCK3, active compounds read low 0.939 | S. cerevisiae deletion strains, locus YER133W, strain GLC7, active compounds read low 0.953 | S. cerevisiae deletion strains, locus YFL009W, strain cdc4, active compounds read low 0.976 | S. cerevisiae deletion strains, locus YFL029C, strain CAK1, active compounds read low 0.979 | S. cerevisiae deletion strains, locus YFR003C, strain YPI1, active compounds read low 0.973 | S. cerevisiae deletion strains, locus YFR019W, strain FAB1, active compounds read low 0.979 | S. cerevisiae deletion strains, locus YFR028C, strain CDC14, active compounds read low 0.974 | S. cerevisiae deletion strains, locus YGR040W, strain KSS1, active compounds read low 0.931 | S. cerevisiae deletion strains, locus YGR052W, strain FMP48, active compounds read low 0.896 | S. cerevisiae deletion strains, locus YGR092W, strain DBF2, active compounds read low 0.905 | [6] 0.883 | S. cerevisiae deletion strains, locus YHR082C, strain KSP1, active compounds read low 0.934 | S. cerevisiae deletion strains, locus YHR205W, strain SCH9, active compounds read low 0.84 | S. cerevisiae deletion strains, locus YIL147C, strain SLN1, active compounds read low 0.973 | [7] 0.918 | S. cerevisiae deletion strains, locus YJL128C, strain PBS2, active compounds read low 0.903 | S. cerevisiae deletion strains, locus YJL157C, strain FAR1, active compounds read low 0.958 | S. cerevisiae deletion strains, locus YJR016C, strain ILV3, active compounds read low 0.98 | S. cerevisiae deletion strains, locus YJR066W, strain TOR1 (second series), active compounds read low 0.955 | [8] 0.899 | S. cerevisiae deletion strains, locus YKL048C, strain ELM1, active compounds read low 0.958 | S. cerevisiae deletion strains, locus YKL067W, strain YNK1, active compounds read low 0.877 | S. cerevisiae deletion strains, locus YKL101W, strain HSL1, active compounds read low 0.891 | S. cerevisiae deletion strains, locus YKL193C, strain SDS22, active compounds read low 0.969 | S. cerevisiae deletion strains, locus YKL203C, strain TOR2, active compounds read low 0.995 | S. cerevisiae deletion strains, locus YLR133W, strain CKI1, active compounds read low 0.932 | S. cerevisiae deletion strains, locus YLR403W, strain SFP1, active compounds read low 0.952 | S. cerevisiae deletion strains, locus YML070W, strain DAK1, active compounds read low 0.936 | S. cerevisiae deletion strains, locus YMR001C, strain CDC5, active compounds read low 0.968 | S. cerevisiae deletion strains, locus YMR205C, strain PFK2 (second series), active compounds read low 0.931 | S. cerevisiae deletion strains, locus YMR277W, strain FCP1, active compounds read low 0.963 | S. cerevisiae deletion strains, locus YNL006W, strain LST8, active compounds read low 0.979 | S. cerevisiae deletion strains, locus YNL020C, strain ARK1, active compounds read low 0.916 | S. cerevisiae deletion strains, locus YNL161W, strain CBK1, active compounds read low 0.972 | [10] 0.881 | S. cerevisiae deletion strains, locus YNL207W, strain RIO2, active compounds read low 0.98 | S. cerevisiae deletion strains, locus YNL222W, strain SSU72, active compounds read low 0.968 | S. cerevisiae deletion strains, locus YNL307C, strain MCK1 (second series), active compounds read low 0.882 | S. cerevisiae deletion strains, locus YOL078W, strain AVO1, active compounds read low 0.966 | S. cerevisiae deletion strains, locus YOL136C, strain PFK27, active compounds read low 0.93 | S. cerevisiae deletion strains, locus YOR061W, strain CKA2, active compounds read low 0.929 | S. cerevisiae deletion strains, locus YOR119C, strain RIO1, active compounds read low 0.926 | [11] 0.914 | S. cerevisiae deletion strains, locus YOR329C, strain SCD5, active compounds read low 0.972 | S. cerevisiae deletion strains, locus YPL031C, strain PHO85, active compounds read low 0.932 | S. cerevisiae deletion strains, locus YPL153C, strain RAD53, active compounds read low 0.934 | S. cerevisiae deletion strains, locus YPL204W, strain HRR25, active compounds read low 0.916 | S. cerevisiae deletion strains, locus YPL209C, strain IPL1, active compounds read low 0.974 | S. cerevisiae deletion strains, locus YPR025C, strain CCL1, active compounds read low 0.97 | S. cerevisiae deletion strains, locus YPR106W, strain ISR1, active compounds read low 0.958 | S. cerevisiae deletion strains, locus YPR111W, strain DBF20, active compounds read low 0.936 | S. cerevisiae deletion strains, strain NNK1, active compounds read low 0.97 | S. cerevisiae deletion strains, strain TSCII, active compounds read low 0.963

CN(C)c1ccc(/C=C2\C(=O)Nc3ccccc32)cc1
inactive: S. cerevisiae deletion strains, locus YAL040C, strain CLN3, active compounds read low 0.95 | S. cerevisiae deletion strains, locus YCL061C, strain MRC1 (second series), active compounds read low 0.993 | S. cerevisiae deletion strains, locus YDR363W, strain ESC2, active compounds read low 0.963 | S. cerevisiae deletion strains, locus YGR229C, strain SMI1, active compounds read low 0.93 | [3] 0.972 | [4] 0.984 | S. cerevisiae deletion strains, locus YNL197C, strain WHI3, active compounds read low 0.942 | [5] 0.972
active: S. cerevisiae deletion strains, locus YER002W, strain NOP16, active compounds read low 0.877 | S. cerevisiae deletion strains, locus YNL175C, strain NOP13, active compounds read low 0.809 | S. cerevisiae deletion strains, locus YNL224C, strain SQS1, active compounds read low 0.891 | S. cerevisiae deletion strains, locus YOR083W, strain WHI5 (second series), active compounds read low 0.786

CN1C[C@H](C(=O)N[C@]2(C)C[C@@]3(O)C4CCCN4C(=O)[C@H](Cc4ccccc4)N3C2=O)C=C2c3cccc4[nH]cc(c34)C[C@H]21 (stereo not given in full)
inactive: [2] 0.986 | [6] 0.994 | [7] 0.958 | [8] 0.945 | [9] 1 | [10] 0.944 | [11] 0.997 | [12] 0.981
